Experimental data as given in the supplement of paper PMC4840960.
± gives the standard deviation of the averaged measurements.

What follows are compounds tested on E18 rat cortical neuron-glia co-culture (assay: fiber score / MBP score (myelination specific beyond OL differentiation) (ratio); higher = more myelination-specific MBP alignment). Details: 1 µM; treatment time: 8 days (DIV5-DIV13).
Method in brief: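 Reported values are fiber score (continuous MBP fiber length per Olig2+ nucleus) divided by MBP score (thresholded MBP area × intensity per Olig2+ nucleus). They come from primary E18 rat cortical co-cultures treated with library compounds at 1 or 5 µM in myelination medium from DIV5 to DIV13, then fixed in 4 % paraformaldehyde, immunostained for MBP and Olig2 with DAPI, and analysed over four 10X fields per well in duplicate wells.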
With CCC(COC(=O)c1cc(OC)c(OC)c(OC)c1)(c1ccccc1)N(C)C (centres undefined) [Trimebutine] the “fiber score / MBP score” value was 0.423. CN1C(=O)CN=C(c2ccccc2)c2cc([N+](=O)[O-])ccc21 [Nimetazepam] was tested, and the “fiber score / MBP score” value was 0.743. With CC(C)CC(N(C)C)C1(c2ccc(Cl)cc2)CCC1 (centres undefined) [Sibutramine] the “fiber score / MBP score” value was 0.819 ± 0.34. In the case of COC(=O)N1CCN(C(=O)Cc2ccc(Cl)c(Cl)c2)C(CN2CCCC2)C1 (centres undefined), the “fiber score / MBP score” value is reported as 0.594. In the case of CC(=O)O[C@H]1C[C@@H]2CC[C@@H]3[C@H](CC[C@@]4(C)[C@H]3C[C@H]([N+]3(C)CCCCC3)[C@@H]4OC(C)=O)[C@@]2(C)C[C@@H]1[N+]1(C)CCCCC1 [Pancuronium], the “fiber score / MBP score” value is reported as 0.692. With c1ccc2c(c1)Nc1ccccc1S2 [Phenothiazine] the “fiber score / MBP score” value was 0.706. For O=P1(N(CCCl)CCCl)NCCCO1 (centres undefined) [Cyclophosphamide], the “fiber score / MBP score” value was 0.725. CCN(CC)CCOC(=O)C(O)(c1ccccc1)c1ccccc1 [Benactyzine] was tested, and the “fiber score / MBP score” value was 1.18. In the case of CCN(C(C)=O)c1cccc(-c2ccnc3c(C#N)cnn23)c1 [Zaleplon], the “fiber score / MBP score” value is reported as 0.794. O=C1Nc2ccc(Cl)cc2C(c2ccccc2Cl)=NC1O (centres undefined) [Lorazepam] was tested, and the “fiber score / MBP score” value was 0.711. COc1ccc2[nH]cc(CCN)c2c1 [5-Methoxytryptamine] was tested, and the “fiber score / MBP score” value was 0.779. For C[C@]12CC[C@H]3[C@@H](CCC4=CC(=O)CC[C@@]43C)[C@@H]1CC[C@@H]2O [Testosterone], the “fiber score / MBP score” value was 0.988 ± 0.093. For O[C@@H]1CCCC[C@H]1N1CCC(c2ccccc2)CC1 (racemic) [Vesamicol], the “fiber score / MBP score” value was 0.528. With CC(C)(O)[C@@H]1[C@H]2OC(=O)[C@@H]1[C@]1(O)C[C@H]3O[C@]34C(=O)O[C@H]2[C@]14C [Picrotin] the “fiber score / MBP score” value was 0.632.
